# Bioassay records: PubChem BioAssay, National Center for Advancing Translational Sciences (NCATS)
# IP6K1 inhibitor = IP6K1 kinase inhibition; activity change, % (series mostly up to about 58 µM); Q92551; actives 0.81% (n = 140,000); IP6K1 kinase, ADP-Glo luminescence, 2 h; hits give low values; in the data active = activity change below about -25%
# Target sequence (Q92551 whole entry, looked up): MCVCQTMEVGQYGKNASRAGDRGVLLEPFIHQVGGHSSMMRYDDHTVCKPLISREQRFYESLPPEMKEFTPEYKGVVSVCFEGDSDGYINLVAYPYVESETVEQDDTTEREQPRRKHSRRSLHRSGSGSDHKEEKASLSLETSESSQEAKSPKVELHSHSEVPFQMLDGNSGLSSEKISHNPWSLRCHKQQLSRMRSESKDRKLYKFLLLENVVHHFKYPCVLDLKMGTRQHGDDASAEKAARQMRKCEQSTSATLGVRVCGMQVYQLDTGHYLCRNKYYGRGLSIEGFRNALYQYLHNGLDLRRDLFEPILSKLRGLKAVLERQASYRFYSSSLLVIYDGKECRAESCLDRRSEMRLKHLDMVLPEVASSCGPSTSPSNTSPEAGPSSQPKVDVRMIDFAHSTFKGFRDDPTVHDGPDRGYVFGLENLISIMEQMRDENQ
#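 ADP-Glo luminescence measures ADP made by human IP6K1 during a 2 h RT reaction with ATP/IP6 (mix at 1.3 mM/130 uM); top library doses 57.5 and 19.1 uM final.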
# SNCA expr inhib = SNCA gene expression inhibition; HEK-293 SNCA-luciferase knock-in, luminescence, 24 h; Potency, µM (series often up to 57.2 µM), actives largely listed as inhibitors; actives 0.17% (n = 140,000); also: nearly all actives have a fitted effect of over 45% in size
# HEK293 viab = reduces viability of HEK-293 SNCA reporter cells | actives 0.12% (n = 150,000) | HEK-293-SNCA-luc viability, GF-AFC fluorescence, 24 h | AID 1671193 | Potency, µM (series often up to 57.1 µM), most hits filed as cytotoxic; also: nearly all actives have a fitted effect of over 30% in size
#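 Cytotoxicity counterscreen: after 24 h compound treatment of genome-edited SNCA-luciferase HEK-293 cells, live-cell protease substrate GF-AFC read by fluorescence after 30 min; activity scaled between DMSO (0%) and medium-only (-100%), curves Hill-fitted.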
# GPT2 inh = GPT2 alanine aminotransferase inhibition | Q8TD30 | Recombinant GPT2, coupled pyruvate oxidase/HRP Amplex Red fluorescence | Potency, µM (doses to about 57.7 µM), hits mostly inhibitors | actives 0.25% (n = 100,000) | AID 1671188; also: nearly all actives have a fitted effect of over 60% in size
#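 Recombinant GPT2 (10ng/uL) with 250uM a-KG and 2mM L-alanine, 30 min at room temperature, in HEPES pH 7.5 buffer. Pyruvate detected by pyruvate oxidase/HRP/Amplex Red fluorescence after 30 min in the dark; AOA (50uM) as positive control.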
# IP6K1 conf = human IP6K1 inhibition, confirmatory | shares compounds with IP6K1 inhibitor | recombinant IP6K1 kinase, ADP-Glo luminescence, 2 h | Potency, µM (highest dose often 49 µM), most hits filed as inhibitors | actives 13% (n = 1,200) | AID 1645852; also: nearly all actives have a fitted effect of over 65% in size
# Numbers stand for hits; – = inactive; ? = inconclusive; · = no result given; ! = repeats disagree; [ ] = dose if it differs, or a comment. Shown are actives, neighbours in structure and some others; about 1.1% of the full set was active somewhere. Unless noted, calls follow the shape of the dose curve; as a rule, active = well fitted curve in the direction sought with a large enough effect; inconclusive = small, poorly fitted or top-dose-only effect, or another doubt; inactive = no such curve, though single readings can be large; an effect the other way counts as inactive or inconclusive.
SMILES,IP6K1 inhibitor,SNCA expr inhib,HEK293 viab,GPT2 inh,IP6K1 conf
CCOC(=O)c1ccc(NC(=O)c2csc3c2CCCC3)cc1,-33,–,–,·,?
O=C(Nc1cccc(-c2nnc3n2CCCC3)c1)C1CCCC1,–,–,–,–,·
CN(C)c1cc(=O)c2ccnc(-c3cccc(C(F)(F)F)c3)c2o1,-33.2,–,–,–,?
CC1=C(C(=O)Nc2ccccc2C)C(c2cccs2)n2nc(SCc3cc(C)ccc3C)nc2N1 (stereo unspecified),–,–,–,·,·
COc1cncc(-c2cc(C(=O)NCc3cccnc3)c3c(c2)N(C)CCO3)c1,-28.0,?,–,?,?
O=C(O)c1cc(-c2ccccc2CO)cc(S(=O)(=O)N2CCCCCC2)c1,-29.5,–,–,–[11.5 µM],–
COc1ccc(OC)c(C2CCN(c3ncncn3)C2)c1 (stereo unspecified),–,–,–,–[11.5 µM],·
NC(=O)N1CCC(CC(=O)N2CCC([C@H]3c4ncc(Br)cc4CCc4cc(Cl)cc(Br)c43)CC2)CC1,·,?,–,–,·
NC[C@H](O)c1ccc(O)c(O)c1,-70.1,–,–,10µM!,–
Cc1ccc(S(=O)(=O)N(CC(=O)NCCSc2ccc(Cl)cc2)c2cccc(Cl)c2)cc1,–,?,–,·,·
COc1cccc(-c2ncc3c(n2)OCCN(c2cccc(C(F)(F)F)c2)C3=O)c1,–,–,–,–,·
Cc1ccc(C(=O)N2CC[C@H](CO)[C@H](N(C)C)C2)s1,–,?,–[12.5 µM],–,·
CN(c1ccccc1)c1cc(=O)c2ccnc(-c3cccnc3)c2o1,–,?,–,–,·
O=c1cc(N2CCOCC2)nc2c3ccccc3ccn12,–,·,–,–,·
O=C(c1nc2sccn2c1Br)N1CCC(N2CCCNC2=O)CC1,–,–,–,–,·
O=C(Cn1c(=O)oc2cc(Cl)ccc21)Nc1cccc(C(F)(F)F)c1,-28.4,?,–,·,–
CCCCNC(=O)C1CCN(c2nc3ccccc3nc2C(F)(F)F)CC1,-28.9,–,–,·,–
COc1ccc(-c2cc(C(=O)NCc3ccccc3)c3cnn(C)c3n2)cc1,–,–,–,–,·
CS(=O)(=O)N1CCc2cc(C(=O)Nc3cccc(F)c3)ccc21,–,–,–,·,·
CNC(=O)C1CCN(c2nc3ccccc3nc2C(F)(F)F)CC1,–,–,–,·,·
Cc1ccccc1-c1cc(C(=O)NCc2cnn(C)c2)c2c(c1)N(C)CCO2,-25.1,?,–,–,?
CCc1ccc(C(=O)N2CCC(n3cnnc3CC)CC2)cc1,–,–,–,–,·
O=C(CCn1cncn1)N1CCC(c2nccn2Cc2cccnc2)CC1,-37.8,–,–,–[11.5 µM],–
COc1ccc(CCNC(=O)CN2C(=O)COc3ccccc32)cc1OC,-34,–,–,·,–
Cc1ccc(-c2ccc(=O)n(CCC(=O)NCCc3ccccc3)n2)cc1,-26.7,–,–,·,–
SMILES,IP6K1 inhibitor,SNCA expr inhib,HEK293 viab,GPT2 inh,IP6K1 conf
COc1ccc(-c2cnc3[nH]cc(CC(=O)Nc4ccncc4)c3c2)cc1,-39.2,–,–,–,?
NC(=O)N1CCC(CC(=O)N2CCC(C3c4ncc(Br)cc4CCc4cc(Cl)cc(Br)c43)CC2)CC1 (stereo unspecified),-39.9,·,?,–,?
COCC1CN(C(C)=O)CC12CCN(C(=O)NCc1ccccc1)CC2 (stereo unspecified),–,–,–,–,·
Cc1cc(C(=O)NCCCOC(C)C)c2c(C3CCCN3)noc2n1 (stereo unspecified),–,–,–,–,·
Cc1cc(O)c2ccccc2c1O,-27.9,–,–,?,?
COC(=O)c1cccc(CN2C(=O)SC(Nc3ccc(Cl)cc3)C2=O)c1 (stereo unspecified),–,–,–,·,·
NC(=O)Cc1c[nH]c2ncc(-c3ccccc3F)cc12,-38.3,–,–,?,?
CN1C(=O)CC[C@H]1c1cccnc1,–,–,–,–,·
COc1cc(/C=C2\C(=O)Nc3ccccc32)ccc1O,·,·,·,·,10.3µM
C#C[C@]1(OC(C)=O)CC[C@H]2[C@@H]3CCC4=C/C(=N/O)CC[C@@H]4[C@H]3CC[C@@]21CC,-59.1,–,–,–,?
Cc1cnc(C(=O)N2C[C@@H](COCC3CC3)[C@H](c3ccccn3)C2)cn1,–,–,–,–,·
Cc1ncc(NC(=O)c2ccc(CN3CCN(C)CC3)c(C(F)(F)F)c2)cc1Nc1nccc(-c2cccnc2)n1,–,·,–,–,·
CN(C)c1ccc(CN[C@H]2C[C@H]3C(=O)NC[C@@H](CCC(=O)N4CCc5ccccc54)N3C2)cc1,–,–,–,–,·
CCc1ccc(NC(=O)c2ccc(-c3ccccc3)s2)cc1,–,–,–,·,·
Cc1ccc(C)c(Cn2cc(S(=O)(=O)c3ccc(Cl)cc3)c(=O)c3cc(F)ccc32)c1,-25.0,–,–,·,–
CCc1nnc(NC(=O)c2nc(S(=O)(=O)Cc3ccc(C)cc3)ncc2Cl)s1,-33,?,28µM,·,–
COc1cccc(-c2nccc3c(=O)cc(N(C)C)oc23)c1,–,–,–,–,·
COc1cc(-c2nc(-c3c(C)noc3C)cc3cc(CN(C)C)oc23)ccn1,-33.1,–,–,–,?
Oc1ccc(CCNCCCCCCNCCc2ccccc2)cc1O,–,–,–,?,·
CC(C)(C)OC(=O)N1CCC(c2c(C(=O)NCCc3ccccc3)cnn2-c2ccc(F)cc2)CC1,-25.9,?,–,·,–
COc1ccccc1-c1cc(C(=O)NCc2cccnc2)c2c(c1)N(C)CCO2,–,–,–,–,·
CCCCOc1ccccc1C1CC(=O)Nc2cc(C)c(C)cc21 (stereo unspecified),-28.2,?,?,·,–
COc1cccc(C(=O)N2CCc3nc(C4CC4)nc(-c4ccc(O)cc4)c3C2)c1,–,–,–,–,·
Cc1nc(-c2ccc(Cl)cc2)n(CC(=O)Nc2cccc(C(F)(F)F)c2)c(=O)c1CCO,–,?,–,–,·
COc1cccc(CCC(=O)N2C[C@@H]3CC[C@H](C2)N(CC2CCC2)C3=O)c1,-30.9,–,–,–[11.5 µM],–
SMILES,IP6K1 inhibitor,SNCA expr inhib,HEK293 viab,GPT2 inh,IP6K1 conf
O=C(O)c1cc(O)c2cccc(O)c2c1O[C@@H]1O[C@H](CO)[C@@H](O)[C@H](O)[C@H]1O,-37.0,·,–,?,?
O=C(Cc1[nH]nc2ccccc12)N[C@H](c1ccc2c(c1)CCO2)C1CC(O)C1 (stereo partly specified),-36,–,–,–[11.5 µM],–
Cc1cc(=O)[nH]c2nnc(SCC(=O)NC(C)(C)C)n12,–,–,–,·,·
Cc1cnc(C2CCOCC2)n1C1CCN(C(=O)NCCc2ccccc2)CC1,–,–,–,?,·
COc1ccc(NC(=O)C2=CC(c3ccco3)=NS(=O)(=O)N2C)cc1,-30.3,–,–,·,–
Clc1cccc(-c2ccc(CN3CCN(C4CCNC4)CC3)o2)c1 (stereo unspecified),-27.8,–,–,–,–
CN(c1ccccc1)c1cc(=O)c2ccnc(-c3cncnc3)c2o1,-26.2,–,–,?,–
NC(=O)Cc1c[nH]c2ncc(-c3cccc(C(F)(F)F)c3)cc12,-31.7,–,–,–,?
